# According to the supplement of paper PMC9942566:
# ± gives the standard deviation of the averaged measurements.
# Tested on: Serratia marcescens K904 PosmB-luxCDABE reporter (pMQ747)
# Test: PosmB-lux reporter fold induction (RLU/OD600 relative to no-compound control), highest over Biolog concentrations; higher = stronger reporter activation
# Conditions: ΔrcsB mutant CMS5177; 4 h
# Experimental: (§1)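 Serratia marcescens K904 (wild type) or its isogenic ΔrcsB mutant, carrying the Rcs-dependent PosmB-luxCDABE reporter plasmid pMQ747, was grown in LB at OD600 0.1 in Biolog Phenotype MicroArray plates PM11-20 for 4 h at 30-32°C. Each compound is present at 3-4 proprietary concentrations (not stated); per the Fig. S1 legend the value given is the highest fold over those wells. Three independent trials.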
row,Compound,PosmB-lux reporter fold induction
1,"CN(C)CCC=C1c2ccccc2CCc2ccccc21 [amitriptyline] (Biolog plate: PM20, well positions: A2-4)",1.16 ± 0.17
2,"c1ccc(-c2ccccn2)nc1 [2,2'-Dipyridyl] (Biolog plate: PM13, well positions: B5-8)",1.71 ± 1.3
3,"Cn1cnc([N+](=O)[O-])c1Sc1ncnc2[nH]cnc12 [azathioprine] (Biolog plate: PM18, well positions: B9-12)",0.729 ± 0.15
4,"C[C@@H]1NC(=O)[C@@H](N)CNC(=O)[C@H](C2CCNC(=N)N2)NC(=O)/C(=C/NC(N)=O)NC(=O)[C@H](CNC(=O)CC(N)CCCN)NC1=O.N=C1NCC[C@H]([C@@H]2NC(=O)/C(=C/NC(N)=O)NC(=O)[C@H](CNC(=O)C[C@@H](N)CCCN)NC(=O)[C@H](CO)NC(=O)[C@@H](N)CNC2=O)N1 [Capreomycin] (Biolog plate: PM11, well positions: D1-4)",1.09 ± 0.081
5,"CO/N=C(\C(=O)N[C@@H]1C(=O)N2C(C(=O)O)=C(COC(N)=O)CS[C@H]12)c1ccco1 [Cefuroxime] (Biolog plate: PM13, well positions: D1-4)",1.42 ± 0.51
6,"CCCCC(CC)CNC(=N)NC(=N)NCCCCCCNC(=N)NC(=N)NCC(CC)CCCC (configuration not stated) [Alexidine] (Biolog plate: PM15, well positions: E1-4)",1.92 ± 0.13

# Tested on: Serratia marcescens K904 PosmB-luxCDABE reporter (pMQ747)
# Test: PosmB-lux reporter fold induction (RLU/OD600 relative to no-compound control), highest over Biolog concentrations; higher = stronger Rcs reporter activation
# Conditions: wild type K904; 4 h
# Experimental: as §1
row,Compound,PosmB-lux reporter fold induction
1,"Oc1c(I)cc(Cl)c2cccnc12 [5-chloro-7-iodo-8-hydroxy-quinoline] (Biolog plate: PM16, well positions: A9-12)",1.27 ± 0.55
2,"O=C(O)c1ccccc1S [Thiosalicylic acid] (Biolog plate: PM17, well positions: A9-12)",1.12 ± 0.27
3,"CCn1cc(C(=O)O)c(=O)c2cc(F)c(N3CCNCC3)nc21 [Enoxacin] (Biolog plate: PM11, well positions: E5-8)",2.1 ± 0.62
4,"CC1(C)S[C@@H]2[C@H](NC(=O)[C@H](N)c3ccc(O)cc3)C(=O)N2[C@H]1C(=O)O [Amoxicillin] (Biolog plate: PM11, well positions: B1-4)",2.48 ± 0.35
5,"CN[C@@H]1[C@H](O[C@H]2[C@H](O[C@H]3[C@H](O)[C@@H](O)[C@H](NC(=N)N)[C@@H](O)[C@@H]3NC(=N)N)O[C@@H](C)[C@]2(O)CO)O[C@@H](CO)[C@H](O)[C@H]1O [dihydro-streptomycin] (Biolog plate: PM19, well positions: G5-8)",1.47 ± 0.16
6,"CN(C)CCC=C1c2ccccc2CCc2ccccc21 [amitriptyline] (Biolog plate: PM20, well positions: A2-4)",1.19 ± 0.11
7,"COc1cc(Cc2cnc(N)nc2N)cc(OC)c1OC [trimethoprim] (Biolog plate: PM16, well positions: B9-12)",1.93 ± 0.91
8,"c1ccc(-c2ccccn2)nc1 [2,2'-Dipyridyl] (Biolog plate: PM13, well positions: B5-8)",1.97 ± 0.26
9,"CN(C)[C@@H]1C(O)=C(C(N)=O)C(=O)[C@@]2(O)C(O)=C3C(=O)c4c(O)ccc(Cl)c4[C@@H](O)[C@H]3C[C@@H]12 [Demeclocycline] (Biolog plate: PM11, well positions: D5-8)",1.53 ± 0.45
10,"CCN(CC)CCOC(=O)c1ccc(N)cc1 [Procaine] (Biolog plate: PM15, well positions: A2-4)",1.21 ± 0.28
11,"CO[C@@]1(NC(=O)C(C(=O)O)c2ccc(O)cc2)C(=O)N2C(C(=O)O)=C(CSc3nnnn3C)CO[C@@H]21 (some centres not stated) [Moxalactam] (Biolog plate: PM13, well positions: H5-8)",1.69 ± 0.24
12,"Cc1cc(N)c2ccccc2[n+]1CCCCCCCCCC[n+]1c(C)cc(N)c2ccccc21 [Dequalinium chloride] (Biolog plate: PM13, well positions: A5-8)",1.23 ± 0.086
13,"Cn1cnc([N+](=O)[O-])c1Sc1ncnc2[nH]cnc12 [azathioprine] (Biolog plate: PM18, well positions: B9-12)",0.797 ± 0.12
14,"Cc1cc(NS(=O)(=O)c2ccc(N)cc2)no1 [Sulfa-methoxazole] (Biolog plate: PM12, well positions: G5-8)",2.26 ± 0.52
15,"O=C([O-])c1ccccc1O.[Na+] [sodium salicylate (NSAID)] (Biolog plate: PM17, well positions: B1-4)",5.52 ± 2
16,"O=C(O)/C=C/c1ccccc1 [cinnamic acid] (Biolog plate: PM19, well positions: C9-12)",9.92 ± 5.1
17,"C[C@@H]1NC(=O)[C@@H](N)CNC(=O)[C@H](C2CCNC(=N)N2)NC(=O)/C(=C/NC(N)=O)NC(=O)[C@H](CNC(=O)CC(N)CCCN)NC1=O.N=C1NCC[C@H]([C@@H]2NC(=O)/C(=C/NC(N)=O)NC(=O)[C@H](CNC(=O)C[C@@H](N)CCCN)NC(=O)[C@H](CO)NC(=O)[C@@H](N)CNC2=O)N1 [Capreomycin] (Biolog plate: PM11, well positions: D1-4)",1.24 ± 0.1
18,"CCn1cc(C(=O)O)c(=O)c2cc(F)c(N3CCNC(C)C3)c(F)c21 (configuration not stated) [Lomefloxacin] (Biolog plate: PM11, well positions: B9-12)",1.5 ± 0.2

row,Compound,PosmB-lux reporter fold induction
1,"CO/N=C(\C(=O)N[C@@H]1C(=O)N2C(C(=O)O)=C(COC(N)=O)CS[C@H]12)c1ccco1 [Cefuroxime] (Biolog plate: PM13, well positions: D1-4)",1.85 ± 0.24
2,"O=C(N[C@H](CO)[C@H](O)c1ccc([N+](=O)[O-])cc1)C(Cl)Cl [Chloramphenicol] (Biolog plate: PM14, well positions: F1-4)",2.41 ± 1.1
3,"Nc1ccc(S(=O)(=O)Nc2ncccn2)cc1 [Sulfadiazine] (Biolog plate: PM12, well positions: E5-8)",2.21 ± 0.27
4,"CS(=O)(=O)c1ccc([C@@H](O)[C@@H](CO)NC(=O)C(Cl)Cl)cc1 [thiamphenicol] (Biolog plate: PM18, well positions: A9-12)",0.659 ± 0.017
5,"O=C(O)c1cn(C2CC2)c2cc(N3CCNCC3)c(F)cc2c1=O [ciprofloxacin] (Biolog plate: PM20, well positions: D5-8)",1.63 ± 0.41
6,"NC(CO)C(=O)NNCc1ccc(O)c(O)c1O (configuration not stated) [Benserazide] (Biolog plate: PM20, well positions: A9-12)",1.16 ± 0.17
7,"OC(CCN1CCCCC1)(c1ccccc1)c1ccccc1 [pridinol] (Biolog plate: PM20, well positions: F9-12)",2.86 ± 0.61
8,"CCCCCCCCCCCC[N+](C)(C)CCOc1ccccc1 [Domiphen bromide] (Biolog plate: PM15, well positions: D5-8)",1.98 ± 0.26
9,"O=c1ccc2ccc(O)cc2o1 [umbelliferone] (Biolog plate: PM19, well positions: C5-8)",1.07 ± 0.18
10,"NC[C@@H]1O[C@H](O[C@H]2[C@@H](O)[C@H](O[C@@H]3[C@@H](O)[C@H](N)C[C@H](N)[C@H]3O[C@H]3O[C@H](CN)[C@@H](O)[C@H](O)[C@H]3N)O[C@@H]2CO)[C@H](N)[C@@H](O)[C@@H]1O [Neomycin] (Biolog plate: PM11, well positions: F9-12)",1.51 ± 0.15
11,"O=C1C=C(O)C(=O)c2ccccc21 [lawsone] (Biolog plate: PM19, well positions: E9-12)",1.63 ± 0.34
12,"Cc1cc(C)nc(NS(=O)(=O)c2ccc(N)cc2)n1 [Sulfamethazine] (Biolog plate: PM12, well positions: D5-8)",3.6 ± 0.65
13,"CCCCC(CC)CNC(=N)NC(=N)NCCCCCCNC(=N)NC(=N)NCC(CC)CCCC (configuration not stated) [Alexidine] (Biolog plate: PM15, well positions: E1-4)",2.48 ± 0.99
14,"NCC(=O)O [Glycine] (Biolog plate: PM13, well positions: F5-8)",1.52 ± 0.2
15,"CN(C)c1ccc(O)c2c1C[C@H]1C[C@H]3[C@H](N(C)C)C(O)=C(C(N)=O)C(=O)[C@@]3(O)C(O)=C1C2=O [Minocycline] (Biolog plate: PM11, well positions: C9-12)",2.54 ± 0.15
16,"CC(C)NCC(O)COc1cccc2ccccc12 (racemic) [D,L-propranolol] (Biolog plate: PM20, well positions: B5-8)",5.54 ± 2.8
17,"CN[C@@H]1[C@H](O)[C@H](NC)[C@H]2O[C@@]3(O)C(=O)C[C@@H](C)O[C@H]3O[C@@H]2[C@H]1O [Spectinomycin] (Biolog plate: PM12, well positions: G1-4)",1.57 ± 0.26
18,"O=P(O)(O)OP(=O)(O)O [sodium pyrophosphate decahydrate] (Biolog plate: PM18, well positions: A5-8)",1.27 ± 0.59
